TEAD-YAP block: TEAD-YAP interaction inhibition; HEK-TIYL cells, TEAD-Gal4/YAP UAS-luciferase luminescence; inhibition, % at 9.12 µM; 640,000 compounds, 1.4% hits; AID 1259422; in the data active = inhibition above about 32%
FBW7 act: human FBW7 E3 ligase activation, primary screen | Q969H0 | AlphaScreen FBW7–phospho-cyclin E peptide binding, activator screen | normalized activity (activation), % at 26.1 µM | 650,000 compounds, 0.13% hits | AID 1259310; in the data active = normalized activity above about 1.9%;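 note: purified mutant Fbw7 with reduced substrate affinity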
MITF inh: blocks human microphthalmia-associated transcription factor; O75030; 650,000 compounds, 0.91% hits; AID 1259374; inhibition, % at 2.6 µM; AlphaScreen MITF homodimerization, bead proximity signal; in the data active = inhibition above about 50%
Target sequence (O75030 whole entry, looked up): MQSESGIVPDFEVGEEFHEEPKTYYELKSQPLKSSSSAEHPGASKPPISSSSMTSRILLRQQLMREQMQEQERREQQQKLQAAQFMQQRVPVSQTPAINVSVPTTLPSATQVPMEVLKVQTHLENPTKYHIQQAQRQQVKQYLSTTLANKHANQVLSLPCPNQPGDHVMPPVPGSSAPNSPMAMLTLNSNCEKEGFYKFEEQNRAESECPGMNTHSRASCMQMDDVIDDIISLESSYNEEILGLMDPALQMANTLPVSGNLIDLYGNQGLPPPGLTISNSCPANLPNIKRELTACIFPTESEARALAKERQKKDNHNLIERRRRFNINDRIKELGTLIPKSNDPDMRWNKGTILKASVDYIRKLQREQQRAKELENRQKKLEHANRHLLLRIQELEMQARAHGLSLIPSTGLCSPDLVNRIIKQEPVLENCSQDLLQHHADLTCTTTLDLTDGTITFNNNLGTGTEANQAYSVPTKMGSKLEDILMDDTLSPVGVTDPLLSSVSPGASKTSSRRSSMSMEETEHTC
GPR151 activ: activates the human receptor GPR151; Q8TDV0; AID 1508602; 650,000 compounds, 1% hits; PathHunter beta-arrestin GPR151 cells, luminescence; activation, % at 11.2 µM; in the data active = activation above about 4.9%
MITF confirm: human MITF inhibition, confirmation | AlphaScreen MITF homodimerization, biotin/His-MITF beads | AID 1259372 | shares compounds with MITF inh | 4,700 compounds, 16% hits | inhibition, % at 2.6 µM;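 active = inhibition above a cutoff derived from the DMSO control wells, cut at about 28% in these data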;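 note: inhibitors lower the bead chemiluminescence by keeping MITF from dimerizing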
AS interf DR: optically interferes with AlphaScreen signal in dose response; shares compounds with MITF inh; AlphaScreen optical interference counterscreen, cell-free; IC50, µM; 480 compounds, 6% hits; AID 1259373; call rule not given here
AlphaScreen intf2: counter-screen: compounds optically interfering with AlphaScreen | shares compounds with MITF inh | LysRS AlphaScreen counterscreen, signal interference, triplicate | inhibition, % at 2.6 µM | 4,700 compounds, 7.6% hits;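 active = inhibition above a cutoff derived from the DMSO control wells, cut at about 30% in these data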
Hits are given with their value; - = inactive; . = no result given. The list is not random: actives were taken first. Their share in the collection is about 3.5%.

SMILES	TEAD-YAP block	FBW7 act	MITF inh	GPR151 activ	MITF confirm	AlphaScreen intf2	others
Cc1ccc(C(=O)O)cc1NC(=O)Nc1ccc([N+](=O)[O-])cc1	-	-	-	-	.	.
COc1cc(CN2CCN(Cc3ccccc3Br)CC2)cc(OC)c1O	-	-	68.5	-	-	-
CCN(CC)CC(O)COc1ccccc1[N+](=O)[O-] (centres undefined)	-	-	-	-	.	.
COc1ccc(CN2CCN(C3CCC(C)CC3)CC2)cc1 (centres undefined)	-	-	73	-	-	-
CCCCn1nnnc1SCC(=O)Nc1cccc(C(C)=O)c1	-	-	68	-	-	-
COc1ccc(C2NC(C(=O)O)C3C(=O)N(c4ccc(F)cc4)C(=O)C23)c(OC)c1 (centres undefined)	-	-	-	-	.	.
c1ccc2c(OCCCCN3CCOCC3)cccc2c1	-	-	-	-	.	.
Nc1nc(NCc2cccnc2)nc2c1ncn2Cc1ccc(C(F)(F)F)cc1	-	-	-	-	.	.
O=[N+]([O-])c1ccccc1CN1CCN(Cc2ccco2)CC1	-	-	54	-	-	-
CCCc1[nH]n(-c2ccc([N+](=O)[O-])cc2)c(=O)c1C=N	-	-	-	-	.	.
Cc1cc(C)c(OCCCNCCN(C)C)c(Br)c1	-	-	55	-	-	-
CC(=O)c1cccc(S(=O)(=O)NCc2ccco2)c1	-	-	-	-	.	.
Clc1ccc(N2CCN(Cc3ccc(Br)o3)CC2)cc1	-	-	57.9	-	-	-
Cc1cc(C)n2nc(N)c(N)c2n1	-	-	62	-	29	-	AS interf DR=-
Cc1ccc(N(CC(=O)Nc2ccc(Cl)cc2)S(=O)(=O)c2c(C)noc2C)cc1	-	-	-	-	.	.
O=C(Nc1ccccc1Cl)C1CCCCC1	-	-	-	-	.	.
COC(=O)C1=C(C)NC(=O)/C1=C\c1cccc(Br)c1	-	-	-	-	.	.
O=[N+]([O-])c1ccccc1CN1CCN(Cc2ccccn2)CC1	-	-	69	-	-	-
O=C(c1ccccc1F)N1CCN(Cc2ccccc2Br)CC1	-	-	54	-	-	-
CCOC(=O)CCCCC(=O)c1[nH]c(=O)n(C(=O)c2ccccc2)c1C	-	-	89.3	-	115.1	98.3
CN(CCc1ccccn1)C1CC(=O)N(c2ccccc2)C1=O (centres undefined)	-	-	-	-	.	.
Cc1ccc(C2=CC(c3ccc(C)cc3)n3c(nc4ccccc43)N2)cc1 (centres undefined)	-	-	-	-	.	.
CCCN(CCC)S(=O)(=O)c1ccc(OCC)c2ccccc12	-	-	65.0	-	-	-
CCOc1cc(/C=N/NC(=O)c2nnn(-c3nonc3N)c2-c2ccccc2)ccc1O	-	-	-	-	.	.
CC(C)COC(=O)c1ccc2c(c1)C1C=CCC1C(C(=O)O)N2 (centres undefined)	-	-	-	-	.	.
SMILES	TEAD-YAP block	FBW7 act	MITF inh	GPR151 activ	MITF confirm	AlphaScreen intf2	others
COc1ccc(CN2CCN(Cc3ccncc3)CC2)cc1OCc1ccccc1	-	-	63	-	-	-
c1ccc(Oc2ccc(Nc3nccn4c(-c5ccoc5)cnc34)cc2)cc1	-	-	-	-	.	.
N#CC1=C(N)Oc2n[nH]c(-c3ccccc3)c2C1c1ccc(Br)s1 (centres undefined)	-	-	-	-	.	.
CCOc1ccc(CN2CCC(C(=O)NCc3ccc(C)cc3)CC2)cc1	-	-	54	-	-	-
O=c1oc(-c2ccccc2)nc2ccccc12	-	-	-	-	.	.
Cc1ccc([N+](=O)[O-])cc1S(=O)(=O)Nc1ccc(Nc2ncccc2[N+](=O)[O-])cc1	-	-	97	-	97	-	AS interf DR=-
C/C=C/C1OCC2(CO)C(C)C=C(C)C1C2C (centres undefined)	-	-	-	-	.	.
COc1cc(CN2CCOCC2)cc(OC)c1	-	-	-	-	.	.
CC1Cc2ccccc2N1C(=O)CNCCCN(C)C (centres undefined)	-	-	-	-	.	.
Cc1ccc(OCCCn2cncn2)c(I)c1	-	-	54	-	-	-
Cc1ccc(NC(=O)C2CC3CCCN3C23C(=O)N(C)c2ccccc23)cc1C (centres undefined)	-	-	-	-	.	.
O=C(c1cccnc1)N1CCN(C2CCCC2)CC1	-	-	64.3	-	-	-
COc1ccc(C2/C(=C(/O)c3ccc(C)cc3)C(=O)C(=O)N2CC(C)O)cc1OC (centres undefined)	-	-	68	-	-	-
Oc1ccc(CCNc2cc(-c3cccs3)ncn2)cc1	-	-	59	-	44	-	AS interf DR=-
CCOc1ncccc1C(=O)OCC(=O)Nc1oc(-c2ccco2)c(-c2ccco2)c1C#N	-	-	71	-	72	-	AS interf DR=-
COc1ccc(CCNC2CC(=O)N(c3ccc(F)cc3)C2=O)cc1 (centres undefined)	-	-	-	-	.	.
COc1ccc(NC(=O)CCNS(=O)(=O)c2cccc3nonc23)cc1Cl	-	-	55.0	-	-	-
Brc1ccc(CN2CCN(Cc3ccco3)CC2)cc1	-	-	86	-	-	-
Cc1cc(=O)[nH]c(N/N=C/c2cccc(Cl)c2Cl)n1	-	-	79	-	-	-
CC1CCCC(N2CCN(Cc3cccc(F)c3)CC2)C1 (centres undefined)	-	-	69	-	-	-
COc1cc(NC(=O)CSc2ccc(Cl)cc2)ccc1NC(=O)c1ccco1	-	-	-	-	.	.
O=C(NCCc1ccc(Cl)cc1)c1cc(-n2cnnc2)ccc1Cl	-	-	-	-	.	.
CCSc1ccc(CC(=O)Nc2nc3ccc(F)cc3s2)cc1	-	-	-	-	.	.
CC1CCN(C2CCN(Cc3ccc4c(c3)OCO4)CC2)CC1	-	-	54	-	-	-
CN(C)C(=O)[C@@H]1C[C@@H](Sc2ccccn2)CN1C1Cc2ccccc2C1	-	-	-	-	.	.
SMILES	TEAD-YAP block	FBW7 act	MITF inh	GPR151 activ	MITF confirm	AlphaScreen intf2	others
CN(C)CCCCOc1ccc([N+](=O)[O-])cc1	-	-	77	-	-	-
CCCCC[C@H](O)/C=C/[C@H]1[C@H](O)CC(=O)[C@@H]1C/C=C\CCCC(=O)NCCCCCNC(=O)CCCCC1SC[C@@H]2NC(=O)N[C@H]12 (some centres undefined)	.	.	124	-	124	101
O=C(Nc1nc2ccccc2s1)c1ccc(C(=O)c2ccccc2)cc1	-	-	-	-	.	.
CCOC(=O)C1CCN(Cc2cn[nH]c2-c2ccccc2)CC1	-	-	55	-	-	-
Cc1cccnc1NC(=O)COc1ccc(Cl)cc1	-	-	-	-	.	.
Cc1ccc(-c2nnc(SCC(=O)N3CCCCC3C)o2)cc1C (centres undefined)	-	-	-	-	.	.
OC(COCc1ccc(Cl)cc1)CN1CCN(CC2CCCO2)CC1 (centres undefined)	-	-	68	-	-	-
Cc1ccc2cc(CN(CCO)C(=O)c3ccc(Cl)cc3)c(=O)[nH]c2c1	-	-	54	-	-	-
Cc1cccc(Nc2nc(-c3ccc(O)cc3)cs2)c1	-	-	67.2	-	-	-
CCc1ccc(NC(=O)CNCC(C)O)cc1 (centres undefined)	-	-	56	-	-	-
COc1ccccc1CN1C(=O)C2C(C(=O)Nc3ccc(F)c(Cl)c3)C3C=CC2(O3)C1C(=O)NC1CCCC(C)C1C (centres undefined)	-	-	-	-	.	.

Screens as filed in PubChem BioAssay.
